These results are taken from PubChem BioAssay (Tox21).

Records with an inconclusive call do not appear. Where a call stands in place of a potency, no number is given. Active and inactive are the calls of the source. The call rests on the fitted dose curve.

A short description of the assay: p53 small molecule agonists, cell-based qHTS assay: qHTS cell viability counter screen (AID 1963581). Further: nearly all actives have a fitted effect of over 45% in size. The conditions noted are these: p53RE-bla HCT-116 viability, ATP luminescence, 16 h; series mostly up to 66 µM. The method in brief:
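In the same plates used for the p53 bla reporter, HCT-116 cells given compounds for 16 h at 37 C received CellTiter-Glo; luminescence was recorded 30 min later at room temperature.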
On the technique in general: qHTS replaces the single test concentration by a dilution series.
Turning to `CC(=O)O[C@]1(C(C)=O)CC[C@H]2[C@@H]3C[C@H](C)C4=CC(=O)CC[C@]4(C)[C@H]3CC[C@@]21C`, the Potency result is “inactive”.

Regarding `COC(=O)c1ccc(O)cc1`, the Potency result was “inactive”.

As to `CC(=O)CC(C)(C)O`, the Potency entry is “inactive”.

With `O=c1[nH]cc(F)c(=O)[nH]1`, the Potency entry is “inactive”.

`COc1ccc(Cl)cc1C(=O)NCCc1ccc(S(=O)(=O)NC(=O)NC2CCCCC2)cc1`: the Potency entry was “inactive”.

On to `CC(=O)OC/C=C(C)/C=C/C=C(C)/C=C/C1=C(C)CCCC1(C)C`, for which the Potency entry was “inactive”.

`CCCCCCCCCCN`: the Potency result is “inactive”.

As to `C[C@H]1C[C@H]2[C@@H]3CCC4=CC(=O)C=C[C@]4(C)[C@@]3(F)[C@@H](O)C[C@]2(C)[C@@]1(O)C(=O)CO`, the Potency result was “inactive”.

`CCCCN(CCCC)CCCC`: the Potency entry was “inactive”.

Regarding `CCCCCCC(C)O` (stereo not given), the Potency result is “inactive”.

Turning to `O=[Se](O)O`, the Potency result was “inactive”.

In the case of `Cc1ccc(S(=O)(=O)NCl)cc1`, the Potency result was “inactive”.

As to `CC(=O)O[C@]1(C(C)=O)CC[C@H]2[C@@H]3C=C(Cl)C4=CC(=O)CC[C@]4(C)[C@H]3CC[C@@]21C`, the Potency result is “inactive”.

For `CCC(C)C=O` (stereo not given), the Potency entry was “inactive”.

As to `CC1(C)S[C@@H]2[C@H](NC(=O)[C@H](N)c3ccccc3)C(=O)N2[C@H]1C(=O)O`, the Potency entry is “inactive”.

`CC(C)[N+](C)(CCOC(=O)C1c2ccccc2Oc2ccccc21)C(C)C`: the Potency result was “inactive”.

Turning to `CC(C)(C)NC(=O)[C@H]1CC[C@H]2[C@@H]3CC[C@H]4NC(=O)C=C[C@]4(C)[C@H]3CC[C@]12C`, the Potency result was “inactive”.

With `Cn1c(=O)c2[nH]cnc2n(C)c1=O`, the Potency entry was “inactive”.

In the case of `CCCCC/C=C\C/C=C\CCCCCCCC(=O)O`, the Potency result was “inactive”.

Regarding `CCCc1c(OCCCCc2nn[nH]n2)ccc(C(C)=O)c1O`, the Potency entry was “inactive”.

Turning to `CC(=O)c1ccc(O)cc1`, the Potency entry is “inactive”.

Take `NC(=O)c1ccccc1O`: the Potency entry is “inactive”.

As for `CC(C)CC(C)CC(O)CC(C)C` (stereo not given), the Potency entry is “inactive”.

For `C[C@]12CCC(=O)C=C1CC[C@@H]1[C@@H]2C(=O)C[C@@]2(C)[C@H]1CC[C@]2(O)C(=O)CO`, the Potency result is “inactive”.

`CC(=O)Nc1ccc(C(=O)O)cc1`: the Potency entry was “inactive”.

On to `Nc1c2c(nc3ccccc13)CCCC2`, for which the Potency result is “inactive”.

On to `C[C@H]1C[C@@H]2[C@H]([C@@H](O)C[C@@]3(C)[C@H]2CC[C@]3(O)C(=O)CO)[C@@]2(C)C=CC(=O)C=C12`, for which the Potency entry is “inactive”.

Consider `C=CCNC(N)=S`, for which the Potency result was “inactive”.

Turning to `CC(=O)Nc1ccc(C(=O)CCl)cc1`, the Potency result is “inactive”.

Turning to `CCOC(N)=O`, the Potency result was “inactive”.

As for `NC(=O)NO`, the Potency result was “inactive”.

With `O=C(O)CN(CC(=O)O)CC(=O)O`, the Potency entry was “inactive”.

As for `CN1C(C(=O)Nc2ccccn2)=C(O)c2ccccc2S1(=O)=O`, the Potency result is “inactive”.

Turning to `O=CCCCC=O`, the Potency entry is “inactive”.

Regarding `COCCc1ccc(OCC(O)CNC(C)C)cc1` (stereo not given), the Potency result was “inactive”.

For `CCN(CC)CCOC(=O)c1ccc(N)cc1`, the Potency entry was “inactive”.

Regarding `CC(C)Cc1ccc(C(C)C(=O)O)cc1` (stereo not given), the Potency result was “inactive”.

On to `O=c1c(-c2ccc(O)cc2)coc2cc(O)cc(O)c12`, for which the Potency entry is “inactive”.

Turning to `CCc1ccc(CCOc2ccc(CC3SC(=O)NC3=O)cc2)nc1` (stereo not given), the Potency result was “inactive”.

For `Cc1nnc(NS(=O)(=O)c2ccc(N)cc2)s1`, the Potency entry is “inactive”.
